The whole screen tested about 340,000 compounds, of which about 8,500 (2.5%) were called active. What follows is part of a selection rich in actives, with near analogues and random picks from the rest. Unmarked numbers belong to inactive results.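 Rule for the calls: active = melting temperature shift of at least 10% of the positive control shift, at one fixed dose; inactive = the rest.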

This assay deals with Glutamate receptor ionotropic, NMDA 3A (GRIN3A) ligand-binding domain. Kind of assay: binders of NR3A ligand-binding domain, primary screen, biophysical, differential scanning fluorimetry, uHTS (AID 1259313). The settings on record: NR3A LBD differential scanning fluorimetry, at 25 µM, active compounds read high, 0% = protein alone, 100% = glycine-bound protein.
Regarding `CCCCC(=O)N(c1ccc(OC)cc1)C1C=CS(=O)(=O)C1` (centres undefined), the Tm shift relative to glycine control was -8.09%.
Consider `O=C(CN1C(=O)CC(c2ccccc2)S(=O)(=O)c2ccccc21)NC1CCCC1` (centres undefined), for which the Tm shift relative to glycine control is -2.04%.
Next, `C#CCOCCOCCOCCNc1nc(N2CCN(C(=O)CCCCCCCCCCNC(=O)Cn3cc(CCCCCN)nn3)CC2)nc(N2CCN(C(=O)CCCCCCCCCCNC(=O)[C@H](CO)n3cc(CCCSC)nn3)CC2)n1`: 14.2% (active).
The figure for `Cc1cccc(C(=O)Nc2ccccc2C(=O)NCc2cccnc2)c1` is -0.85%.
Next, `Cc1cccc(NC(=S)N2CCC(C(=O)c3ccc(F)cc3)CC2)c1`: -1.17%; `Cc1nc(SCC(=O)c2ccccc2)c([N+](=O)[O-])[nH]1`: -0.87%; `CCOc1ccc(-n2c(SCC(=O)NC3CCS(=O)(=O)C3)nnc2-c2cccnc2)cc1` (centres undefined): -1.01%.
In the case of `CC(=O)c1ccccc1NC(=O)C1CC(=O)N(c2ccc3c(c2)OCCO3)C1` (centres undefined), the Tm shift relative to glycine control was -0.26%.
The figure for `COc1cccc(/C=C/C(=O)Nc2ccc3c(c2)OCCO3)c1` is 2.64%; for `COc1ccc(Nc2cc(=O)oc3ccccc23)cc1` it is 13.9% (active); for `COc1ccc2c(c1)C(SCC(=O)NCc1ccccc1)CC(C)(C)O2` (centres undefined) it is -0.16%.
With `O=C1CSC(c2ccc(Cl)cc2)N1` (centres undefined), the Tm shift relative to glycine control was 0.65%.
The figure for `CCc1ccccc1N(CC(=O)NCC1CCCO1)C(=O)CCC(=O)Nc1nccs1` (centres undefined) is -2.76%; for `Cc1ccc(N2C(=O)S/C(=C/c3cn(C)c4ccccc34)C2=O)cc1` it is 1.52%.
Next, `COc1ccc(-c2csc3ncnc(N4CCN(S(=O)(=O)c5cccc(F)c5)CC4)c23)cc1`: -1.02%; `COc1ccc(CCNC(=O)COC(=O)c2ccc[nH]c2=O)cc1`: -2.27%; `COc1ccc(OC)c(-c2csc(NC(=O)COC(=O)C3CC3)n2)c1`: -1.41%.
The figure for `CC(CNc1ccc([N+](=O)[O-])cc1)NC(=O)c1ccccc1Br` (centres undefined) is 2.55%; for `O=C(Nc1ccc(Cl)cc1)c1cccc(OC(=S)N2CCOCC2)c1` it is -0.47%.
On to `CCN(CC)CC(=O)c1c[nH]c2ccc(OC)cc12`, for which the Tm shift relative to glycine control is -2.92%.
The figure for `CCOC(=O)N1CCN(C(=O)C(=O)Nc2sc3c(c2C#N)CC(C)(C)OC3)CC1` is -1.52%.
The figure for `CCOc1cc(-c2cc(-c3ccc(NC(C)=O)cc3)nc(N)c2C#N)ccc1O` is -13.2%.
Next, `O=C(CSc1ccc(-c2ccc(-n3cccn3)cc2)nn1)Nc1ccc([N+](=O)[O-])cc1`: 21.1% (active).
For the compound `CC(OC(=O)CNC(=O)c1cccc(F)c1)C(=O)NC1CCCCC1C` (centres undefined), the Tm shift relative to glycine control was -0.43%.
The figure for `O=C(Nc1cccc(S(=O)(=O)N2CCCC2)c1)c1cncc(Br)c1` is -1.22%; for `O=C1CSC(c2cccc(F)c2)N1c1ccc(O)cc1` (centres undefined) it is -2.36%.
Next, `COc1ccc(CNC(=O)c2ccc(Br)s2)cc1OC`: 1.11%; `N#C/C(=C(/O)Cc1cccc2ccccc12)c1nc2ccccc2s1`: 19.3% (active); `CCc1cccc(CC)c1NC(=S)NCc1ccc2[nH]c(C)cc2c1`: -6.16%.
Next, `Cc1cc(/C=N/n2cnnc2)c(C)n1-c1ccc2ncccc2c1`: -0.4%; `O=C(COc1ccc2ccccc2c1)N1CCN(C(=O)c2cccs2)CC1`: 0.47%; `O=C(O)c1ccccc1N=N/C(=N/Nc1cc(S(=O)(=O)O)ccc1O)c1ccccc1`: 25.2% (active).
Regarding `O=C1NC(c2ccncc2)Nc2sc3c(c21)CCCC3` (centres undefined), the Tm shift relative to glycine control is 0.51%.
Next, `c1ccc(-c2cc(N3CCCCC3)c3ccccc3n2)cc1`: 0.96%; `Cc1oc2c(F)c(F)c(F)c(F)c2c1S(=O)(=O)Nc1cccc(C(F)(F)F)c1`: 29.7% (active).
Next, `O=C(Cc1ccc(S(=O)(=O)N2CCCC2)s1)NC1CCCCCC1`: -3.8%.
Next, `Cc1ccc(CC(=O)Nc2ccc(OC(F)F)c(Cl)c2)cc1C`: 3.08%.
Turning to `Cc1ccc2c(c1)C(O)(CC(=O)c1cccnc1)C(=O)N2` (centres undefined), the Tm shift relative to glycine control was -0.39%.
Consider `O=C(NCCCN1CCOCC1)c1cn(-c2ccccc2)nc1-c1ccc(F)cc1`, for which the Tm shift relative to glycine control was -0.58%.
The figure for `Cc1ccc(S(=O)(=O)N(c2cccc(C)c2)C2CCS(=O)(=O)C2)cc1` (centres undefined) is -3.26%; for `O=C(CNC(=O)c1cccs1)N/N=C/c1cccc(Br)c1` it is -2.08%.
On to `CNc1ccc(SC#N)cc1`, for which the Tm shift relative to glycine control is -0.62%.
The figure for `Cc1ccc(Sc2cc(C(=O)c3ccccc3C(=O)O)ccc2[N+](=O)[O-])cc1` is 2.48%; for `CC(C)C(=O)Nc1cccc(NC(=O)c2ccc([N+](=O)[O-])cc2Cl)c1` it is -1.57%.
Next, `O=C(CN1CCN(C(=S)NC2CCCC2)CC1)Nc1ccc(Oc2ccccc2)cc1`: -2.87%; `S=C(NCCCc1ccccc1)Nc1ccc(Br)cc1`: 10.2% (active); `COc1ccc2nc(SCC(=O)Nc3c(C)cc(C)cc3C)[nH]c2c1`: 2.89%.
Next, `O=C(Nc1ccc2oc(-c3ccc4ccccc4c3)nc2c1)c1cccs1`: 25.9% (active); `CNC(=S)N/N=C/c1ccc(N2CCOCC2)s1`: -0.99%; `CSc1ncccc1C(=O)Nc1ccc2c(c1)OCO2`: -2.2%.
As for `CCOC(=O)C1CCN(Cc2ccc(-c3ccccc3)cc2)CC1`, the Tm shift relative to glycine control was -0.95%.
Next, `COc1ccc(NS(=O)(=O)c2ccc(C)c(C(=O)NNC(=O)c3csc(N4CCOCC4)n3)c2)cc1`: 0.91%; `COc1ccc(CCNC(=O)CCNS(=O)(=O)c2cc(Br)cnc2N)cc1OC`: 11% (active); `COc1ccccc1NC(=O)c1cc(N2C(=O)C3C4CCC(C4)C3C2=O)ccc1Cl` (centres undefined): -3.68%.
Next, `C/C(=N\NS(=O)(=O)c1ccccc1)c1c(O)cc(C)oc1=O`: 5.22%.
Next, `NC(=O)CC[C@@H]1NC(=O)[C@H](CO)NC(=O)c2cc([N+](=O)[O-])cc(I)c2NCC[C@@H](C(N)=O)NC1=O`: -0.81%; `CCN(CC(=O)Nc1cc(Cl)ccc1C)C(=O)CSCc1ccccc1`: 3.04%; `COc1cccc(CNS(=O)(=O)c2ccc3c(c2)N(C(C)=O)CCS3)c1`: 11.5% (active).
Take `COc1ccc2ccccc2c1CNc1nnnn1C`: the Tm shift relative to glycine control is 0.15%.
The figure for `O=C(CSc1ccccn1)Nc1nc2c(ccc3ccccc32)s1` is -2.83%.
The figure for `Cc1ccc(-c2csc(NCCc3nc4cc(Cl)c(Cl)cc4n3CCOCCO)n2)cc1` is -1.81%; for `CCC1CCCCN1C(=S)Nc1ccc(S(=O)(=O)Nc2ncccn2)cc1` (centres undefined) it is -1.92%.
Next, `C/C(=N\N)c1c(-c2ccccc2)c2cc(Br)ccc2[nH]c1=O`: -2.09%.
For `CCOC(=O)c1cc2c(=O)[nH]c(C(Cl)(Cl)Cl)nc2o1`, the Tm shift relative to glycine control is 5.2%.
Next, `CNC(=O)c1[nH]cnc1C(=O)N[C@@H](CC(C)C)C(=O)OCc1ccccc1`: -3.33%.
`CCN(CC)c1ccc(C(=O)N/N=C(\C)c2cccc(OC)c2)cc1`: the Tm shift relative to glycine control was 2.58%.
The figure for `COc1ccc(C(=O)NC(Cc2ccc(OC(=O)c3ccc(OC)cc3)cc2)C(=O)O)cc1` (centres undefined) is 1.26%.
The figure for `Cc1cccc(NC(=S)N2CCC(O)CC2)c1C` is 1.31%; for `CCOn1c(SC(C)C)nc2ccccc2c1=O` it is -0.18%.
For the compound `O=S(=O)(Nc1ccccc1Br)c1cccs1`, the Tm shift relative to glycine control was 0.85%.
`Cc1ccccc1Nc1nc(N)nc(COC(=O)CCC(=O)c2ccc(F)cc2)n1`: the Tm shift relative to glycine control is -0.42%.
The figure for `O=C(/C=C/c1ccc2c(c1)OCCO2)c1ccc(O)cc1` is 13.4% (active); for `Cc1cccc([C@H]2[C@@H]3C=CC[C@@H](C)[C@@H]3C(=O)N2Cc2ccccc2)c1` it is 0.67%; for `OC(CNCC1CCCO1)Cn1c2ccc(Br)cc2c2cc(Br)ccc21` (centres undefined) it is -15.9%.
The figure for `C/C(Cc1ccccc1)=N\NC(=O)CNC(=O)c1cccc(Br)c1` is -3.32%; for `Cc1nc2ccccc2nc1N/N=C/c1ccc(O)cc1O` it is 34.3% (active); for `O=C(Nc1ccnc(-c2ccncc2)n1)c1cccs1` it is -0.64%.
Next, `CC(C(=O)NC1CCCC1)N1CCN(S(=O)(=O)c2ccccc2Cl)CC1` (centres undefined): 16.8% (active); `COc1cc(C(C)=O)ccc1OC(C)C(=O)Nc1ccc(S(=O)(=O)N2CCCC2)cc1` (centres undefined): 1.81%; `CCc1ccc(NC(=O)Cn2nnc(C(=O)NCc3ccc4c(c3)OCO4)c2N)cc1`: 8.72%.
On to `Cc1cccc(OCc2ccc(C(=O)Nc3ccc(F)cc3)cc2)c1`, for which the Tm shift relative to glycine control is 13.3% (active).
Next, `O=C(NN1C(=O)C2C3C=CC(O3)C2C1=O)c1ccccc1` (centres undefined): -2.22%.
Consider `C=CCc1cccc(/C=N/NC(=O)COc2ccc(-n3cnnn3)cc2)c1O`, for which the Tm shift relative to glycine control was 24.6% (active).
Turning to `CN1CCN(C(=O)c2ccc(NS(=O)(=O)c3ccccc3)cc2)CC1`, the Tm shift relative to glycine control is -0.09%.
Next, `CCOC(=O)C(C)Sc1nc2ccccc2c(=O)n1CC1CCCCC1` (centres undefined): 15.7% (active); `Cc1noc(C)c1S(=O)(=O)N(C)Cc1ccccc1`: -2.24%.
The figure for `O=c1[nH]c2c(c(=O)n1-c1ccccc1)CCO2` is 1.26%; for `C=CCC1(C#N)C(=S)NC(C)=C(C(=O)OCC)C1c1ccccc1` (centres undefined) it is -1.45%; for `O=C(COC(=O)c1cccc(Br)c1)Nc1cccc2c1C(=O)c1ccccc1C2=O` it is 14.9% (active).
The figure for `O=S(=O)(Nc1ccc(-n2cnnn2)cc1)c1ccc(Cl)cc1` is 0.42%; for `COc1ccc(C)cc1S(=O)(=O)N(CC(=O)Nc1cccc([N+](=O)[O-])c1)c1ccc(C)cc1` it is 17.5% (active).
For the compound `Cc1ccc(S(=O)(=O)N2CCCCC2)cc1NC(=O)CCNC(=O)c1ccccc1`, the Tm shift relative to glycine control was 10.2% (active).
Next, `Cc1ccc(NC(=O)Nc2ccccc2)c(Br)c1`: -0.75%; `COc1cccc(-n2c(SCC(=O)c3c[nH]c4ccccc34)nc3ccccc3c2=O)c1`: 8.21%.
Next, `CCNC(=S)Nc1ccc(OC(F)(F)F)cc1`: -1.13%; `COc1ccccc1CNC(=O)CNC(=O)c1cn(-c2ccccc2OC)c(=O)c2ccccc12`: -0.54%.
Next, `CC(CO)N1CCS(=O)(=O)CC1` (centres undefined): 0.09%.
Regarding `COc1ccc(-c2csc3ncnc(N4CCN(S(=O)(=O)c5ccccc5C#N)CC4)c23)cc1`, the Tm shift relative to glycine control was -2.57%.
The figure for `NNc1nc2c(Cl)cccc2s1` is -0.09%.

The record behind these values is PubChem BioAssay AID1259313 (Sanford-Burnham Center for Chemical Genomics, 2017).
